What all share (design): scale not given: direction of the effect not stated beside the values
For assay [1], the target named is Protein translocase subunit SecA (Escherichia coli (strain K12)) (UniProt P10408). The assay can be described thus: Assay to Identify E. coli SecA ATPase Inhibitors. Type of assay: functional. Particulars: 30 µM.
Assay [2] addresses T1, Ubiquitin-activating enzyme e1, putative (Leishmania donovani (strain BPK282A1)) (UniProt E9BSI1).
T1 sequence (whole entry): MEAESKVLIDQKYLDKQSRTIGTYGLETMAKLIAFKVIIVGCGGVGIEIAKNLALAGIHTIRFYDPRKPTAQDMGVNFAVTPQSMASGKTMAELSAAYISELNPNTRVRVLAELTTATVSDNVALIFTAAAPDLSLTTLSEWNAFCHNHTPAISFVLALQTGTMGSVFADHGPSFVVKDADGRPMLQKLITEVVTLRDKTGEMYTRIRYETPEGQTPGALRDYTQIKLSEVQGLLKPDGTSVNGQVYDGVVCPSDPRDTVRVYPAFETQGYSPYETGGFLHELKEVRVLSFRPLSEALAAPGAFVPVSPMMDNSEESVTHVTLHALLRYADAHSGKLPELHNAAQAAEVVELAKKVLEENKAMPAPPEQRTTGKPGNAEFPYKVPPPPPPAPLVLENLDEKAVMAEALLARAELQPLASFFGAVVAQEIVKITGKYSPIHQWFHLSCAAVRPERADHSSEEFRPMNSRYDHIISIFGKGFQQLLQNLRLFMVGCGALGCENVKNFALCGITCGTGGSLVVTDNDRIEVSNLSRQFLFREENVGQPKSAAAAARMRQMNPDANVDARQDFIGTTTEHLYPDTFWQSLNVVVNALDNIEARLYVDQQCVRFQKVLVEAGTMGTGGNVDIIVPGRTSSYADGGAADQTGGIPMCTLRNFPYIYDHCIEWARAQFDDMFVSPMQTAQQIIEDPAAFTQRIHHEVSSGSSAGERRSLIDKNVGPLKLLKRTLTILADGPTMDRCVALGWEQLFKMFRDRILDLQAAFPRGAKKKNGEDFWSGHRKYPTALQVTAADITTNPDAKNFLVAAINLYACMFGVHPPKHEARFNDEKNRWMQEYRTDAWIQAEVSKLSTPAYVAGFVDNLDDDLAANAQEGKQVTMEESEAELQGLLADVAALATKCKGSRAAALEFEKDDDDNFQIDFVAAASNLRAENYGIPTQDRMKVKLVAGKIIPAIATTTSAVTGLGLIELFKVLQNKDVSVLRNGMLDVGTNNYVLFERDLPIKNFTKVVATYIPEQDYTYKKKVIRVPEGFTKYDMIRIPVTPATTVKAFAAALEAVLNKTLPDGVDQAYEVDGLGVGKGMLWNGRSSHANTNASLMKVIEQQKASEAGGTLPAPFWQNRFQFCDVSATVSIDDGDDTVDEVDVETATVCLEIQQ
The assay can be described thus: Leishmania donovani Ubiquitin Activating Enzyme (LdE1). Type of assay: functional. Particulars: 30 µM.

Assay [3] addresses AMP-activated protein kinase, AMPK (Homo sapiens) (UniProt P54646+O43741+P54619+Q9UGJ0+Q9Y478+Q13131+Q9UGI9). The assay can be described thus: AMP-dependent Kinase enzyme assay. An in vitro enzyme assay that detects ADP turnover that is directly proportional to AMPK activity. This uses naive AMPK that is activated during the assay with MK-8722. Type of assay: functional. Particulars: 30 µM.

Assay [4] deals with Sialic acid-binding Ig-like lectin 9 (Homo sapiens) (UniProt Q9Y336). The assay can be described thus: Hs-Siglec9 ALPHAscreen SOP 20170721. Particulars: 10 µM. (Bead proximity is the source of the signal in Alpha formats.)
Assay [5] deals with Trypanosoma cruzi. The assay can be described thus: Trypanosoma cruzi phosphomannomutase and mannose-1-phosphate guanylyltransferase assay. Type of assay: functional. Particulars: 10 µM.
Assay [6] concerns the target T2, Arginase-2, mitochondrial (Homo sapiens) (UniProt P78540).
T2 sequence (whole entry): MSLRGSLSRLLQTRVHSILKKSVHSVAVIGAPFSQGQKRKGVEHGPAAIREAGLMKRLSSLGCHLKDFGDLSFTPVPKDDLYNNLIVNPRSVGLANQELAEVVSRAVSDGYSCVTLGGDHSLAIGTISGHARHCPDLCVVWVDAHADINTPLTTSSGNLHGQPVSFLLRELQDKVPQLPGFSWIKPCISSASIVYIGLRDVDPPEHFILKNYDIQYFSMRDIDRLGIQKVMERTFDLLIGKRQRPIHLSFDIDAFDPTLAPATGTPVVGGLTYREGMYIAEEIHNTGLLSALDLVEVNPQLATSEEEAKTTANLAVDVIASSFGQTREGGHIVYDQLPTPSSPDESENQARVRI
The assay can be described thus: in vitro enzyme assay to detect the production of urea directly proportional to the activity of Arginase II. Further: in the data most compounds retested in dose-response had high values. The format is functional. Particulars: 33.3 µM.

Assay [7] addresses T3, Proteasome subunit beta (Trypanosoma cruzi) (UniProt O96673).
T3 sequence (whole entry): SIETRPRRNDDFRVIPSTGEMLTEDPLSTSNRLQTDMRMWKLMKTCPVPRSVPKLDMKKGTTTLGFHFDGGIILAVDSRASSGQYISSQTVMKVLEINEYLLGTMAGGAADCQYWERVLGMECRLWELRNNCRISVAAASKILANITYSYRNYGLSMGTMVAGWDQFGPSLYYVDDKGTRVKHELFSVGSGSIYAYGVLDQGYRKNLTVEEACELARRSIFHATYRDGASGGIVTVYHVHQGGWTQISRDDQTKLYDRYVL
The assay can be described thus: Trypanosoma cruzi proteasome chymotrypsin-like activity (TcProtChymo) assay. Further: in the data most compounds retested in dose-response had high values. Type of assay: functional. Particulars: 9.37 µM.

The species named for assay [8] is Homo sapiens. The assay can be described thus: To identify inhibition of the IFN signalling (Jak-Stat) pathway via expression of an eGFP reporter gene under the control of an IFN-stimulated response element (ISRE) containing MxA promoter. Type of assay: functional. Particulars: 30 µM.
In assay [9] the target is T4, Tyrosyl-tRNA synthetase, putative (Trypanosoma cruzi (strain CL Brener)) (UniProt Q4DSP6).
T4 sequence (whole entry): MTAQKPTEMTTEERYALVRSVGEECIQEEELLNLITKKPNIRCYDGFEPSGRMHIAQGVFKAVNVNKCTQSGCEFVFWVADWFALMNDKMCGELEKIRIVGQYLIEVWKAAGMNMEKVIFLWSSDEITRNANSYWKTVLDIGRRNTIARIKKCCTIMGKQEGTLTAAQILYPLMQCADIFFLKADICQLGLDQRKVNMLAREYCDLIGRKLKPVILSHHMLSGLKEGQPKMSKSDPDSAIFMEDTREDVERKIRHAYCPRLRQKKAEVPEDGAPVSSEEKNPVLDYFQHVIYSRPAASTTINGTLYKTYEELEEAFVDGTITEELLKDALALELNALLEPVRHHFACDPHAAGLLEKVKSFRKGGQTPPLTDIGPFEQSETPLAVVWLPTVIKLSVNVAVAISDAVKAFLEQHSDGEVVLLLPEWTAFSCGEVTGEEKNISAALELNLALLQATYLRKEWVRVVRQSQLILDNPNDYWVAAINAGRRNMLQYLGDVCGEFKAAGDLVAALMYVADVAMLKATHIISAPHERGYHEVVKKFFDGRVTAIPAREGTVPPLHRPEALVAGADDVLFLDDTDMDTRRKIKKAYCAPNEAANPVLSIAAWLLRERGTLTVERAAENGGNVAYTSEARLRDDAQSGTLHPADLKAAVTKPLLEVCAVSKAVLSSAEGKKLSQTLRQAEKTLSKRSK
The assay can be described thus: Trypanosoma cruzi tyrosyl tRNA synthetase (TcYRS) _High Tyrosine SOP. Further: in the data most compounds retested in dose-response had high values. The format is functional. Particulars: 30 µM.

The target of assay [10] is T4, Tyrosyl-tRNA synthetase, putative (Trypanosoma cruzi (strain CL Brener)). The assay can be described thus: Trypanosoma cruzi tyrosyl tRNA synthetase (TcYRS) SOP. Type of assay: functional. Particulars: 30 µM.
In assay [11] the target is Chromo domain-containing protein 1 (Saccharomyces cerevisiae (strain ATCC 204508 / S288c) (Baker's yeast)) (UniProt P32657). The assay can be described thus: ScCHD-1 Enzyme Inhibition Assay. Further: in the data most compounds retested in dose-response had high values. Type of assay: functional. Particulars: 30 µM.

For some of these results: Potency and affinity values are given separately.

Chromo domain-containing protein 1 (Saccharomyces cerevisiae (strain ATCC 204508 / S288c) (Baker's yeast)), sequence (P32657 whole entry, the tested form may be a part): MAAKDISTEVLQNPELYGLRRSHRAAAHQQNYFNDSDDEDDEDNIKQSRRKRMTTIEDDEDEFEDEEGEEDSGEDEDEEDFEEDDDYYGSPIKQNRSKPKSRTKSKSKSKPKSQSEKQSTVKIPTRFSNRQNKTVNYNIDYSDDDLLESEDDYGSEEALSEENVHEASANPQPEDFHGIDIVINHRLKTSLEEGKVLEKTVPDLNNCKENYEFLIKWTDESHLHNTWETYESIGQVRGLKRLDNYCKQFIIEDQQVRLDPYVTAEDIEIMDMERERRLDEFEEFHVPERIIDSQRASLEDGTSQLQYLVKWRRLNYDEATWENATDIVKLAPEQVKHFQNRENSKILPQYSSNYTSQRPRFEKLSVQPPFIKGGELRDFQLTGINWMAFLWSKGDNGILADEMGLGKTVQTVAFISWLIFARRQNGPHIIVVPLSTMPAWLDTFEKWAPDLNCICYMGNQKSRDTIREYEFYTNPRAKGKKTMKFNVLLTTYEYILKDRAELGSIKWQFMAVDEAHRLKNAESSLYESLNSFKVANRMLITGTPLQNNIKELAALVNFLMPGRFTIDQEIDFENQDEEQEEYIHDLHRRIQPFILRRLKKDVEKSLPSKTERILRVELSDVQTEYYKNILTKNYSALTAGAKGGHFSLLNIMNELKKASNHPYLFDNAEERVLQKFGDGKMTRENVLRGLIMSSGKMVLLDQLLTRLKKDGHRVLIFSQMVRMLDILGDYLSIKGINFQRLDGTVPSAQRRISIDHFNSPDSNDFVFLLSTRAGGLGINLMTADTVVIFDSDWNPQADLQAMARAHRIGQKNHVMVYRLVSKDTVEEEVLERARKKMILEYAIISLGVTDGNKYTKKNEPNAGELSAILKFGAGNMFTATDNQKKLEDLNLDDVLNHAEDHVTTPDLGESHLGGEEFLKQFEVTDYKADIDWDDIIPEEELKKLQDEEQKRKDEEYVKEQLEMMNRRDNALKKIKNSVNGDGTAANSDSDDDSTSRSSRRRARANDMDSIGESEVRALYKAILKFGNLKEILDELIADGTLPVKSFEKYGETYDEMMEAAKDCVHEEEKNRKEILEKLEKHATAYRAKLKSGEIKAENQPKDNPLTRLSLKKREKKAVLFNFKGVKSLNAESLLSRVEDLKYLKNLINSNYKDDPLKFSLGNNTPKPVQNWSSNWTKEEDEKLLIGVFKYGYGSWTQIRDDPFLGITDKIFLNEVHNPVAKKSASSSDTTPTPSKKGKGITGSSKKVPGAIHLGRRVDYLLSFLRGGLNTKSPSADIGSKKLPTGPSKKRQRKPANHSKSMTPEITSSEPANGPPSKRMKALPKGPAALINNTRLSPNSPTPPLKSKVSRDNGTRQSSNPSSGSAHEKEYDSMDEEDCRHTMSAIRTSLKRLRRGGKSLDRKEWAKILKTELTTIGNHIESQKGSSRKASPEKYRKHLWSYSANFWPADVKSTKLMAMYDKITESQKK
Protein translocase subunit SecA (Escherichia coli (strain K12)), sequence (P10408 whole entry): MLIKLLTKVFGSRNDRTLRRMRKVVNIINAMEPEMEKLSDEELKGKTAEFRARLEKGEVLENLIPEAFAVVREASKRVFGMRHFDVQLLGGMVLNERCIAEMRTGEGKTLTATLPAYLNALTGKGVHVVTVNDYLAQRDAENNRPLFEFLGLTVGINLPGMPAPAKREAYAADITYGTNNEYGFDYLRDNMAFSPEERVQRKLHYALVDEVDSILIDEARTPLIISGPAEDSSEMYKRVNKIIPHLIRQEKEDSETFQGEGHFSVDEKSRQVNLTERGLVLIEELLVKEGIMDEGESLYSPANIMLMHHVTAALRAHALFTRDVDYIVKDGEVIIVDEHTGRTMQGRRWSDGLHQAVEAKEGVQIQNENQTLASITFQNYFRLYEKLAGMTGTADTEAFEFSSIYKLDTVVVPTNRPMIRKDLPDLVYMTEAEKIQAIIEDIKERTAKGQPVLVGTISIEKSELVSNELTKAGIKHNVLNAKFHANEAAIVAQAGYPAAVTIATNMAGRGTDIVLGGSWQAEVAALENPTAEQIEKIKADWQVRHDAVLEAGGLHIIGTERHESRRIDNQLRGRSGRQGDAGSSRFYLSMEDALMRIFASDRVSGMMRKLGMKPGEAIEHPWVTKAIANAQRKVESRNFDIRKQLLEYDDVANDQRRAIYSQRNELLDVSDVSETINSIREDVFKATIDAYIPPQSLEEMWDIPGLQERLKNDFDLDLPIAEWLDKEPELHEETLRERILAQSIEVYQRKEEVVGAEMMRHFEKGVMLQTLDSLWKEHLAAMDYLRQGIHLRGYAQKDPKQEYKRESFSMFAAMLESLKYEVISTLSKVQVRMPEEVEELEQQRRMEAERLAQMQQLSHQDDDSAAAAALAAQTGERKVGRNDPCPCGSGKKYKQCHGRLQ
Sialic acid-binding Ig-like lectin 9 (Homo sapiens), sequence (Q9Y336 whole entry): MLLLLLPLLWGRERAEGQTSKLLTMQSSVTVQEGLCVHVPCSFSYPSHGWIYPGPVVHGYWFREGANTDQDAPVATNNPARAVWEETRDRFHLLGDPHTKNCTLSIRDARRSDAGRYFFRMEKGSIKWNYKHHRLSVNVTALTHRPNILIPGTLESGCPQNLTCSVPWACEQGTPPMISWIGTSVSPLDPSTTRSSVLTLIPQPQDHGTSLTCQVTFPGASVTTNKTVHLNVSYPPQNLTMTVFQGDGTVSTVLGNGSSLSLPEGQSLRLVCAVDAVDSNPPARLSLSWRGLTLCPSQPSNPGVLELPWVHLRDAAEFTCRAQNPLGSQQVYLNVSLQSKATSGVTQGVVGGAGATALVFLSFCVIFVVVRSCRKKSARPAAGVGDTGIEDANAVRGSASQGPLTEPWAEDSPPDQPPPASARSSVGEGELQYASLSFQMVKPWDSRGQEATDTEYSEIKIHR

Regarding `CN1CCC(NC(=O)NCCNc2ccccn2)CC1`, the Percent Effect in [1] is -2.67%; in assay [2] it was 16.2%; in [3], -6.97%; in assay [4] it was 16.2%; in [5], 4.92%; in [6] it was 3.14%. Besides, the Percent Effect was 16.5% in [7]; 5.52% in [8]; 3.96% in assay [9]; 15.8% in assay [10]; -6.11% in assay [11].

For the compound `COc1cccc(OCC2CCCN(C3CCN(C(C)=O)CC3)C2)c1` (stereo unspecified), the Percent Effect in assay [1] was -0.921%; in [2], 5.41%; in [3], 0.304%; in assay [4], -4.78%; in [5], -3.67%; in [6], 1.43%. Further, the Percent Effect in [7] is 18.4%; in assay [8] it was -5.82%; in assay [9] it was 4.76%; in [10] it was 12.2%; in [11], -2.6%.

Regarding `Cn1cc(CN2CCn3cc(CNC(=O)c4cccn4C)nc3C2)cn1`, the Percent Effect is -0.61% in assay [1]; 0% in assay [2]; 12.6% in assay [3]; 0.00498% in assay [4]; -0.394% in assay [5]; -0.699% in assay [6]. Also, the Percent Effect in [7] was -4.32%; in assay [8], 3.52%; in assay [9] it was 4.25%; in assay [10] it was 6.41%; in assay [11], 5.91%.

Turning to `CCn1cnnc1CNC(=O)N(C)Cc1ccc(F)c(F)c1`, the Percent Effect in assay [1] is -2.13%; in assay [2] it was 18.9%; in assay [3] it was -11.7%; in assay [4], 14.1%; in assay [5] it was 1.04%; in assay [6] it was -5.21%. For the same compound, the Percent Effect in assay [7] was 7.57%; in [8], 8.28%; in assay [9] it was 7.39%; in assay [10] it was 18.5%; in [11], -7.63%.

`c1cnc2c(c1)cc([C@H]1CCCO1)n2CCN1CCOCC1`: the Percent Effect was -4.11% in assay [1]; 9.46% in assay [2]; 14.2% in assay [3]; 5.59% in assay [4]; -0.593% in assay [5]; -5.8% in [6]. The Percent Effect was 3.9% in assay [7]; 3.93% in assay [8]; 1.07% in assay [9]; 11.7% in assay [10]; -13.8% in assay [11].

Turning to `CC(C)Nc1ccc2nc(C3CCN(C(C)C)CC3)nn2c1`, the Percent Effect in assay [1] was -0.345%; in assay [2] it was 8.11%; in [3] it was -95.9%; in assay [4], -2.89%; in assay [5] it was 3.91%; in [6], 26.2%. Also, the Percent Effect in [7] is 8.54%; in assay [8], 7.24%; in assay [9], 10.9%; in [10] it was 8.54%; in [11], -1.81%.

`CC(C)c1cc(NCC(O)c2ccc(F)cc2)n2nccc2n1` (stereo unspecified): the Percent Effect in assay [1] was -2.04%; in [2] it was 2.7%; in assay [3], 10.8%; in [4] it was 1.77%; in assay [5], 1.35%; in assay [6], -4.29%. The Percent Effect in [7] is 3.97%; in [8] it was 38.1%; in [9] it was 2.65%; in assay [10], 7.32%; in assay [11], 4.86%.

Take `Cc1cc(N2CCC3(CCC(=O)N(CC4CC4)C3)CC2)nc(N)n1`: the Percent Effect in assay [1] was -4.29%; in [2] it was 5.41%; in [3], -2.2%; in assay [4], 5.16%; in assay [5], -0.88%; in assay [6] it was -1.74%. Further, the Percent Effect in [7] is 8.15%; in [8], 7.43%; in [9], 9.68%; in assay [10], 8.64%; in assay [11], -3.15%.

For `Cc1nn(-c2ccccc2)c2c1C(c1ccc(C(=O)O)cc1)CC(=O)N2` (stereo unspecified), the Percent Effect in assay [1] was -4.78%; in [2] it was 10.7%; in assay [3] it was -3.15%; in assay [4], 13.8%; in [5], 6.33%; in assay [6], 2.6%. Further, the Percent Effect in assay [7] is 7.85%; in [8], 11.5%; in assay [9] it was 3.83%; in [10], 6.17%; in assay [11], -14.9%.

Consider `CCn1cc(NC(=O)NCC(c2cccc(F)c2)N(C)C)cn1` (stereo unspecified), for which the Percent Effect was 0.401% in [1]; 13.2% in assay [2]; 0.674% in assay [3]; 6.49% in assay [4]; -0.752% in assay [5]; 0.383% in [6]. In addition, the Percent Effect in assay [7] was 4.68%; in assay [8], -12.5%; in assay [9], 11.3%; in [10], 21.9%; in [11], -5.78%.

Turning to `COC(=O)CCNC(=O)c1ccoc1CN1c2ccccc2CC1C` (stereo unspecified), the Percent Effect in assay [1] was -4.57%; in [2] it was 0%; in [3], 6.85%; in assay [4] it was 8.39%; in [5], 1.98%; in [6], -18.4%. Moreover, the Percent Effect was 19.9% in [7]; 9.3% in assay [8]; 6.25% in [9]; 3.7% in assay [10]; -2.6% in [11].

These data come from ChEMBL document CHEMBL3988442, “University of Dundee, Small-Polar-MMV Screening Library” (2021).
